Experimental findings from PubChem BioAssay AID1851 (National Center for Advancing Translational Sciences (NCATS), 2009) are described below.

Where “and” joins values, the source holds several entries; their conditions need not be identical. Equal values may be shown once. The campaign covered roughly 16,000 compounds. About 2,600 (16%) were called active. Another 20% or so got no clear call; they are omitted. Only a sample is shown. A number with no mark means an inactive call. Calls come from the whole dose curve; as a rule, active = well fitted curve in the direction sought with a large enough effect; inconclusive = small, poorly fitted or top-dose-only effect, or effect the other way; inactive = no such curve, though single readings can be large or run the other way.
% is set by controls: 0 for no effect and ±100 for the full control effect.

In the assay the target is Cytochrome P450 2D6 (Homo sapiens) (UniProt P10635). Kind of assay: Cytochrome panel assay with activity outcomes. Particulars: recombinant CYP, pro-luciferin dealkylation, luminescence, p450-cyp2d6; series mostly up to 57.1 µM.
Sequence of Cytochrome P450 2D6 (Homo sapiens) (P10635 whole entry, looked up): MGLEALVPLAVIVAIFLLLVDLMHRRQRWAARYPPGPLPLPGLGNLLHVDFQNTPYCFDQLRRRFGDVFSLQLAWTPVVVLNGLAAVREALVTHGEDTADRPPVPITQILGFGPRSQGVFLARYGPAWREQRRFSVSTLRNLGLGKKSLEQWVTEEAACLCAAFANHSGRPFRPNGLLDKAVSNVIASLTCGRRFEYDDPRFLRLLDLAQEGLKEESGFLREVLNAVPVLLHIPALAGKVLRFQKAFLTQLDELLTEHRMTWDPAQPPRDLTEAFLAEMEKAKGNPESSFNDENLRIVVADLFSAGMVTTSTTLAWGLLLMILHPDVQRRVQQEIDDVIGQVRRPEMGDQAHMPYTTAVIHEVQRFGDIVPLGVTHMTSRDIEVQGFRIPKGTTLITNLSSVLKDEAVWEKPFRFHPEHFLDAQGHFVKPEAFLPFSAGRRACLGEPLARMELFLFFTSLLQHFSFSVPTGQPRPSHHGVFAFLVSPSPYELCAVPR
In the case of `Nc1ccn([C@H]2O[C@@H](COP(=O)(O)O)[C@@H](O)[C@H]2O)c(=O)n1`, the activity, negative = inhibition is 0.248% [at 11.4 µM].

The AC50 is the concentration at which the activity in the assay is half-maximal. With `COc1ccc(CSc2nnnn2C)cc1[N+](=O)[O-]`, the AC50 entry was “inactive”.

For `NCS(=O)(=O)O`, the activity, negative = inhibition is 6.1% [at 11.4 µM].

With `CCOC(=O)CSc1nc2ccccc2c(=O)n1CC1CCC(C(=O)NCc2ccco2)CC1` (stereo unspecified), the AC50 entry is “inactive”.

With `COC(=O)[C@@H]1C[C@H]1[C@@H](NC(=O)c1cnccn1)c1ccccc1`, the AC50 result was “inactive”.

On to `O=C(O)/C=C\c1ccc(O)c(O)c1`, for which the AC50 result was “inactive”.

On to `Cc1cc(=O)oc2cc(O)ccc12`, for which the activity, negative = inhibition is 0.168% [at 25.6 µM].

Turning to `O=C(O)c1ccc(OCc2ccccc2)c(Cl)c1`, the activity, negative = inhibition was 4.91% [at 11.4 µM].

Consider `CC(C)C[C@H](NC(=O)[C@@H](O)[C@@H](N)Cc1ccccc1)C(=O)O`, for which the AC50 entry is “inactive”.

With `NC(=O)OC[C@H](O)COc1ccc(Cl)cc1`, the AC50 entry is “inactive”.

Take `CCOc1cc2[nH]c(=S)n(CCCC(=O)NCc3ccco3)c(=O)c2cc1OCC`: the AC50 result was “inactive”.

For `Cc1nc2cnc(N3CCNCC3)nc2n(Cc2ccc(F)cc2)c1=O`, the AC50 result is “inactive”.

For the compound `CC(C)(C)NC[C@H](O)COc1cccc2c1CCCC2=O`, the AC50 entry was “inactive”.

With `O=c1cc(-c2ccccc2)[nH]c2nc(Cl)ccc12`, the AC50 result is “inactive”.

In the case of `CC1=NN(c2ccccc2)C(=O)C1C(=O)c1ccc(Cl)cc1` (stereo unspecified), the AC50 entry was “inactive”.

With `COc1ccc2c(c1)-c1ccccc1S(=O)(=O)N2C`, the AC50 entry was “inactive”.

Take `O=C(CNC(=O)c1ccco1)OCc1c(F)cccc1Cl`: the AC50 entry was “inactive”.

As to `O=c1cnc2cnc(Oc3ccccc3)nc2n1C1CC1`, the AC50 entry was “inactive”.

As for `N[C@@H](COP(=O)(O)O)C(=O)O`, the AC50 result is “inactive”.

For `c1ccc2c[n+](Cc3ccnc4ccccc34)ccc2c1`, the AC50 was 3.16 µM (active).

For `COCCCNC(=O)C1CC(=O)N(Cc2ccc(OC)cc2)C1` (stereo unspecified), the AC50 entry was “inactive”.

Take `CCOC(=O)N1CCN(C(=O)c2cccn3c(=O)c4cc(Cl)ccc4nc23)CC1`: the AC50 result was “inactive”.

As to `COCCn1c(Cc2ccccc2)nnc1SCc1nc2ccccc2c(=O)[nH]1`, the AC50 entry was “inactive”.

In the case of `O=C(c1cc(C(F)(F)F)cc(C(F)(F)F)c1)N1CCC2(CC1)CCN(c1ccccn1)CC2`, the AC50 entry is “inactive”.

Turning to `CCOC(=O)c1ccc(-c2ccc(/C=C(\C#N)C(=O)NCC3CCCO3)o2)cc1` (stereo unspecified), the AC50 result was “inactive”.

On to `CCOC(=O)N1CCN(C(=O)CSCc2ccc(Cl)cc2)CC1`, for which the AC50 entry is “inactive”.

Turning to `COc1ccc(/C=N/n2cnc3c([nH]c4ccc(Br)cc43)c2=O)cc1CN1CCOCC1`, the AC50 entry is “inactive”.

Turning to `CCN(CC)CCOC(=O)C1(c2ccc([N+](=O)[O-])cc2)CCCC1`, the AC50 is 3.98 µM (active) and 5.01 µM (active).

In the case of `COc1ccc(NC(=O)N2CC[C@@]3(CCCN(C(C)=O)C3)C2)cc1`, the AC50 entry was “inactive”.

In the case of `Cc1ccc2nc(-c3ccc(NC(=O)c4ccc(N)cc4)c(S(=O)(=O)O)c3)sc2c1`, the activity, negative = inhibition is 10.5% [at 11.4 µM].

As for `Cc1c(C)c2c(C)[nH]nc2oc1=O`, the AC50 entry is “inactive”.

As to `CC1Cc2ccccc2N1C(=O)c1cc2c(=O)n3ccccc3nc2n1C` (stereo unspecified), the AC50 result is “inactive”.

On to `Cc1n[nH]c(=O)n1-c1cccc(C(F)(F)F)c1`, for which the AC50 entry was “inactive”.

Turning to `O=S(=O)(c1ccccc1)N1CCC2(CC1)CN(Cc1ccccc1)C2`, the concentration at half-maximal activity (AC50) was 0.158 µM (active).

Regarding `Oc1ccc([C@@H]2CNCc3sccc32)cc1O`, the AC50 result was “inactive”.

For the compound `NS(=O)(=O)c1ccc(NCc2ccccc2OCc2ccccc2F)cc1`, the concentration at half-maximal activity (AC50) was 15.8 µM (active).

For the compound `CN(C)Cc1ccccc1-c1nc(NCc2cccs2)c2ccccc2n1`, the half-maximal activity concentration (AC50) was 20 µM (active).

In the case of `CO/N=C/c1ccc(N2CCN(C(=O)c3ccc(Cl)cc3Cl)CC2)c([N+](=O)[O-])c1`, the AC50 result is “inactive”.

With `COc1ccc(NC(=O)CSc2nnc(C3CC3)n2N)cc1`, the AC50 entry was “inactive”.

With `Cc1oc(C(C)(C)C)cc1C(=O)Nc1cccc(/C=C/C(=O)O)c1`, the AC50 entry was “inactive”.

For `CC(=O)c1cccc(NC(=O)c2csc(-n3nc(C)cc3C(F)(F)F)n2)c1`, the AC50 result is “inactive”.

On to `CCNc1ncc2ncc(=O)n(Cc3ccc(F)cc3)c2n1`, for which the AC50 entry was “inactive”.

Consider `Cc1ccc(S(=O)(=O)Nc2nc3ccccc3nc2N2CCc3ccccc3C2)cc1`, for which the AC50 result is “inactive”.

Regarding `Cc1ccc(OCC(=O)Nc2ccccc2N2CCOCC2)c(C)c1`, the AC50 entry is “inactive”.

As for `Brc1ccc(-c2nnc(-c3cccc(Br)c3)o2)cc1`, the AC50 result was “inactive”.

Regarding `CCN1CCN(c2nc3c(c(=O)[nH]c(=O)n3C)n2CCCSc2ncccn2)CC1`, the AC50 entry is “inactive”.

Turning to `CC(C)(CO)Cc1cc(C(C)(C)C)c(O)c(C(C)(C)C)c1`, the AC50 result is “inactive”.

With `O=C(Nc1ccc2oc(=O)c(C(=O)O)cc2c1)Oc1ccccc1`, the activity, negative = inhibition is -5.11% [at 11.4 µM].

Consider `CN(C)CC/C=C1\c2ccccc2Sc2ccc(Cl)cc21`, for which the AC50 was 2.51 µM (active).

In the case of `CC(=O)NNC(=O)N1Cc2ccccc2Oc2ccc(Cl)cc21`, the AC50 is 6.31 µM (active).

With `O=C(c1csnn1)N1CCC2(CCN(Cc3nccs3)CC2)CC1`, the AC50 entry is “inactive”.

With `CCCN[C@@H](C)C(=O)Nc1ccccc1C`, the AC50 entry was “inactive”.

On to `CCC1C(=O)N=C(SCC(=O)Nc2ccc(C(=O)OC)cc2)NC1=O` (stereo unspecified), for which the AC50 entry was “inactive”.

Turning to `Cn1c(=O)c2[nH]c(COCc3nc4c([nH]3)c(=O)n(C)c(=O)n4C)nc2n(C)c1=O`, the activity, negative = inhibition is 3.11% [at 11.4 µM].

Take `CCc1ncc(CO)n1Cc1cccc2ccccc12`: the activity, negative = inhibition was -6.66% [at 11.4 µM].

Regarding `CCn1ccnc1C[C@@H]1COc2ccccc2O1`, the AC50 was 1.58 µM (active).

With `CCN(C(=O)COc1cc(=O)n(C)c2ccccc12)c1cccc(Cl)c1`, the AC50 entry is “inactive”.

`N#Cc1ccc(CN2CC[C@@]3(CCCN(C(=O)c4cc(C(F)(F)F)cc(C(F)(F)F)c4)C3)C2)cc1`: the AC50 result is “inactive”.

`COc1ccc(-n2c(CNC(=O)c3cc(OC)c(OC)c(OC)c3)n[nH]c2=S)cc1`: the AC50 entry was “inactive”.

In the case of `COc1ccc(NC(=S)N(CCc2nc3cc(C)c(C)cc3[nH]2)Cc2cccnc2)cc1`, the AC50 was 11.2 µM (active).

In the case of `CCN(CC)S(=O)(=O)c1ccc(C(=O)NC2=C(C(=O)OC)SCC2)cc1`, the AC50 result was “inactive”.

In the case of `COc1ccc2nc3oc(C(=O)NCc4cccs4)cc3cc2c1`, the AC50 result is “inactive”.

As for `COc1ccc(OC)c(NC(=O)Cn2cccc2)c1`, the AC50 entry is “inactive”.

With `Cc1ccccc1-c1nccc(NCc2cccs2)n1`, the AC50 was 2.51 µM (active).

With `Cc1cccc(N2CC(O)=C(c3nc4ccccc4n3C)C2=N)c1`, the AC50 entry was “inactive”.

Consider `CCN1CCCC1Cn1cnc2c([nH]c3ccc(C)cc32)c1=O` (stereo unspecified), for which the AC50 is 4.47 µM (active).

For `c1ccc(C(c2ccccc2)N2CCC3(CCNCC3)CC2)cc1`, the AC50 entry was “inactive”.

In the case of `CN(C)C(=O)c1ccc(-c2nccc(NCc3cccnc3)n2)cc1`, the AC50 result is “inactive”.

For `COc1ccccc1N1CCN(C[C@@H](O)COc2cccc3ccccc23)CC1`, the half-maximal activity concentration (AC50) is 794 nM (active) and 316 nM (active) and 126 nM (active).

As for `CCC(C)NC(=O)C1CCCN(C(=O)NC2CCCCC2)C1` (stereo unspecified), the AC50 result is “inactive”.

On to `COc1ccccc1CNc1ncncc1-c1cccc(C#N)c1`, for which the AC50 is 15.8 µM (active).

As for `CCOC(=O)c1cnc2cc(-c3ccc(C(C)(C)C)cc3)nn2c1N`, the AC50 entry is “inactive”.

Take `C/C(CCN1CCc2nc(-c3ccccc3)c(-c3ccccc3)cc2C1)=N\O[C@@H](C)CN1CCCCc2nc(C)c(C)cc21`: the activity, negative = inhibition is -4.1% [at 11.4 µM].

As for `CC(C)Nc1nc(NC(C)(C)C)nc(Oc2ccc(=O)n(-c3ccccc3)n2)n1`, the AC50 entry is “inactive”.

As for `COC(=O)[C@@H]1C[C@H]1[C@@H](NC(=O)c1ccccc1)c1ccccc1`, the AC50 result was “inactive”.

In the case of `CCCC(=O)Nc1nnc(CCN2CCCCC2)s1`, the AC50 was 15.8 µM (active).

Regarding `CN1CCN(c2nc3c(c(=O)n(C)c(=O)n3C)n2C)CC1`, the activity, negative = inhibition is 6.17% [at 11.4 µM].

In the case of `COc1cccc([C@H]2Oc3ccc(OC)cc3/C(=N\O[C@@H]3O[C@H](COC(C)=O)[C@H](OC(C)=O)[C@H](OC(C)=O)[C@H]3OC(C)=O)[C@@H]2O)c1`, the AC50 is 3.16 µM (active).

On to `COc1cccc(-c2nc(NCc3cccs3)c3ccccc3n2)c1`, for which the concentration at half-maximal activity (AC50) is 12.6 µM (active).

`CC1=C(C(=O)NCCN2CCN(C)CC2)C2(CCC(C)CC2)OC1=O` (stereo unspecified): the AC50 entry was “inactive”.

Turning to `C(=N\N1CCN(C2c3ccccc3-c3ccccc32)CC1)/c1cccnc1`, the AC50 was 0.631 µM (active).

Consider `COc1ccc(S(=O)(=O)N(CC(=O)NCC2CCCO2)c2ccc(F)cc2)cc1OC` (stereo unspecified), for which the AC50 entry is “inactive”.

In the case of `CCCCOC(OCCCC)[C@H](O)CSc1ccc2ccccc2c1`, the activity, negative = inhibition is -15.8% [at 11.4 µM].

Take `c1ccc2c(CC3=NCCN3)cccc2c1`: the AC50 was 7.94 µM (active).

With `O=C(Nc1ccccc1)/C(=C\c1ccc2c(c1)OCO2)NC(=O)c1ccco1`, the AC50 was 15.8 µM (active).

Consider `CC1=CC(=O)N(c2cccc(C(F)(F)F)c2)C1c1ccc(Cl)cc1` (stereo unspecified), for which the half-maximal activity concentration (AC50) is 2.51 µM (active).

Turning to `O=S(=O)(O)c1ccc2cc(N=Nc3cc(S(=O)(=O)O)c4cccnc4c3O)ccc2c1`, the activity, negative = inhibition was -2.47% [at 11.4 µM].

Turning to `CC1=CC2=NC(=O)CC(C)(C(=O)N(CC(=O)NC(C)(C)C)Cc3cccs3)N2C=C1` (stereo unspecified), the AC50 entry was “inactive”.

Take `Nc1ccccc1CCCC(=O)O`: the activity, negative = inhibition was -8.09% [at 11.4 µM].

`COc1cc(-c2nnc(COC(=O)c3c4c(nc5ccccc35)CCCC4)o2)cc(OC)c1OC`: the AC50 entry was “inactive”.

For `CC1CCN(CC[C@@H]2CCCN2S(=O)(=O)c2cccc(O)c2)CC1`, the AC50 was 15.8 µM (active).

In the case of `CCCC(=O)N1CCN(c2ccc(NC(=O)c3sc4ccccc4c3Cl)cc2)CC1`, the AC50 result was “inactive”.

With `COc1ccc(OCc2nnc(SCC(=O)N3c4ccccc4Sc4ccc(Cl)cc43)o2)cc1`, the AC50 result is “inactive”.

`c1ccc(CSc2nnc([C@@H]3CCCN3)o2)cc1`: the AC50 entry was “inactive”.

As for `Cc1cc2ccc(OC(=O)c3ccc(N=C(N)N)cc3)cc2oc1=O`, the activity, negative = inhibition is -7.56% [at 11.4 µM].

As for `Cc1cccc[n+]1CC(=O)Nc1ccc([N+](=O)[O-])cc1Cl`, the AC50 result was “inactive”.

For the compound `CN(C)CCCN1CC(C(=O)O)CC1=O` (stereo unspecified), the AC50 entry is “inactive”.

In the case of `Nc1nc(-c2ccccc2)c(-c2ccccc2)c(-c2nc(N)nc(-c3ccccc3)c2-c2ccccc2)n1`, the activity, negative = inhibition was -0.539% [at 11.4 µM].

As for `Cc1cccc(NC(=S)NC(=O)c2cccs2)n1`, the AC50 entry was “inactive”.

Take `Cc1[nH]c2ccccc2c1-c1cc(-c2cc(-c3c(C)[nH]c4ccccc34)on2)no1`: the activity, negative = inhibition is 5.28% [at 11.4 µM].

As to `O=C(NCc1ccccc1Cl)c1cnccn1`, the AC50 result is “inactive”.
